Measurements published in PubChem BioAssay AID492956 (The Scripps Research Institute Molecular Screening Center, 2010).
Among all 340,000 compounds or so, about 3,300 (0.97%) were called active.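 How the source made its calls: active means inhibition above the mean over all tested compounds plus 3 SD (cut at about 30% in these data); inactive means the rest.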 The sample as a whole holds a higher share of actives than the screen did.

Each compound was assayed against Platelet-activating factor acetylhydrolase 2, cytoplasmic (Homo sapiens) (UniProt Q99487) (assay: inhibition of cytoplasmic PAF acetylhydrolase 2 – biochemical, fluorescence polarization, human, primary screen (AID 492956;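 further: inhibitors block probe labeling of enzyme so polarization drops; 0% = enzyme with DMSO and 100% = wells lacking PAFAH2 protein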)). Settings: recombinant PAFAH2, FP-rhodamine activity probe, at 3.39 µM, active compounds read high.

inhibition, active:
O=C(c1cccnc1)N(c1cc2sc(=O)oc2c2ccccc12)S(=O)(=O)c1ccccc1 36.6%, O=C(ON=C1CCN(S(=O)(=O)c2ccccc2)CC1)c1ccc(Cl)cc1 86.6%, Cc1c(C)c2c(OCC(=O)NCCCO)cc3c(c2oc1=O)CCC(C)(C)O3 72.5%, COc1cc(/C=C/C(=O)OCC(=O)NCCCc2ccccc2)ccc1O 48.4%, O=C(COC(=O)c1ccccc1Cl)NC1CCCCCCC1 68.9%, Cc1cccc(C(=O)OCC(=O)Nc2ccc(F)cc2)c1 84%, Cc1ccc(NC(=O)COC(=O)C2CC2)cc1S(=O)(=O)N1CCOCC1 77.5%, CCc1ccc(C(=O)OCC(=O)NCC(F)(F)F)cc1 73.5%, O=c1[nH]n(-c2ccc([N+](=O)[O-])cc2)c(=O)c2ccccc12 32.5%, Cc1ccc(NC(=O)Cc2nc(COC(=O)C(C)NS(=O)(=O)c3ccc(C)cc3)cs2)cc1 (stereo not drawn) 67.5%, COc1cccc2c1C(=O)c1c(O)c3c(c(O)c1C2=O)CC(O)(C(C)=NNC(=O)c1ccc(Cl)c(Cl)c1)CC3OC1CC(N)C(O)C(C)O1 (stereo not drawn) 49.5%, C=CCOc1ccc(/C=C/C(=O)OCC(=O)NC2CCCCCC2)cc1 77%, CCN(CC)c1ccc(C(=O)OCC(=O)c2ccco2)cc1 35.1%, Cc1c(C)c2c(OCC(=O)N[C@@H](C(=O)O)c3ccccc3)cc3c(c2oc1=O)CCC(C)(C)O3 90.8%, CN(C)S(=O)(=O)c1cccc(NC(=O)COC(=O)/C=C/c2cccs2)c1 72.2%, Cc1ccc(C(=O)OCC(=O)Nc2ccc(Cl)cn2)cc1S(=O)(=O)N1CCOCC1 55.8%, O=C(COC(=O)/C=C/c1ccc(S(=O)(=O)N2CCCCCC2)cc1)NCc1ccccc1Cl 33.9%, CCn1c(/C=N/NC(=O)c2ccc(OC)cc2)nc2ccccc21 41.7%

inhibition, inactive:
CCOc1ccccc1NC(=O)C1CCCN(C(=O)Nc2ccccc2)C1 (stereo not drawn) 8.64%, CCOc1ccc2nc(/N=C/c3nc(-c4ccccc4)oc3O)sc2c1 2.86%, CCOC(=O)C1CCCN(Cc2nc(N)nc(Nc3ccc(C)cc3)n2)C1 (stereo not drawn) 3.45%, CC1=C(C(=O)Nc2ccc(Cl)cc2)C(c2ccco2)NC(=O)N1 (stereo not drawn) 0.63%, COc1ccc(S(=O)(=O)N2CCOCC2)cc1NC(=O)c1ccc(OCC(C)C)c(OC)c1 4.28%, Cc1onc(C(=O)NCc2ccc(F)cc2)c1[N+](=O)[O-] -3.19%, CCCNC(=O)CCc1c(C)nc2c(c(C)nn2-c2ccc(C)cc2)c1C -8.03%, CCC(CC)c1nnc(NC(=O)c2nn(C)c(=O)c3ccccc23)s1 0.88%, O=C(O)Cc1csc(NC(=O)CSc2nnnn2-c2ccc(O)cc2)n1 1.29%, O=C(COC(=O)c1cccc(Cl)c1)NC(=O)NCc1ccccc1 1.23%, N#CCC(=O)Nc1ccc(C(=O)OCC(=O)Nc2sc3c(c2C#N)CCCC3)cc1 -11.9%, CCC(=O)N(Cc1ccccc1)c1ccccn1 -1.23%, COc1cc(OC)cc(C(=O)NC(=S)N2CCN(c3ccc(C(F)(F)F)cc3[N+](=O)[O-])CC2)c1 7.31%, CONc1nc2nonc2nc1NOC 5.98%, O=C(COC(=O)c1ccco1)NCc1ccc(Cl)cc1 24.3%, CC(=O)Nc1ccc(NC(=O)COC(=O)C2CCC(C(C)(C)C)CC2)cc1 (stereo not drawn) 2.02%, CCc1nnc(SCc2cccc(F)c2)nc1CC 0.34%, COc1ccc(-n2c(C)nn(CC3CC3)c2=O)cc1 0.47%, CC1CC(C)CN(c2ccc(S(=O)(=O)N3CCOCC3)cc2)C1 (stereo not drawn) 13.7%, COc1cc(CCC(=O)OCC(=O)Nc2cccc(S(N)(=O)=O)c2)cc(OC)c1OC 8.16%, Cc1cccc(C(=O)OCC(=O)NCC(C)C)c1O 3.36%, O=C(Nc1ccc(C2CC2(Cl)Cl)cc1)c1cccc([N+](=O)[O-])c1 (stereo not drawn) -4.09%, O=C(Nc1ccc(S(=O)(=O)N2CCCCC2)cc1)C1CC(=O)N(c2ccc(F)cc2)C1 (stereo not drawn) -0.7%, COc1cccc(NC(=O)[C@H](Cc2c[nH]c3ccccc23)NC(=O)[C@@H]2Cc3ccccc3CN2)c1 4.49%, O=C(CNC(=O)c1ccc(Cl)cc1Cl)NCC(=O)Nc1ccccc1N1CCOCC1 7.59%, COc1ccc(O)c(C(=O)c2cnc3onc(C(C)C)c3c2)c1 -6.85%, CC(=O)NC(CC(=O)Nc1nccs1)c1ccccc1 (stereo not drawn) 0.3%, O=C(CSCc1c(Cl)cccc1Cl)NN1C(=O)c2ccccc2C1=O 11.8%, CC(=O)Cn1cnc2c(cnn2-c2ccccc2)c1=O -0.98%, O=C(NCN1CCN(CCO)CC1)c1cnccn1 -3.5%, O=S(=O)(NC1CC1)c1ccc(Cl)cc1 6.44%, COc1cccc(/C=N/Nc2ccc(S(=O)(=O)Nc3ccccc3C(=O)O)cc2[N+](=O)[O-])c1O 27.3%, CCCCn1ccnc1C(=O)c1cccc(S(=O)(=O)N2c3ccccc3CC2C)c1 (stereo not drawn) 0.31%, CC1CCc2sc(C(=O)N/N=C/C3CCCCC3)cc2C1 (stereo not drawn) 0.32%, Cc1cc(C)cc(NC(=O)c2cccc(NC(=O)C3C4CC5OC(=O)C3C5C4)c2)c1 (stereo not drawn) 6.12%, CC(OC(=O)c1ccc(S(=O)(=O)N2CCOCC2)cc1)c1ccccc1 (stereo not drawn) 2.29%, CC(=O)c1c(C)[nH]c(C(=O)OCC(=O)Nc2cc(S(=O)(=O)N3CCCCC3)ccc2C)c1C 7.66%, Cc1cc(NS(=O)(=O)c2ccc(NC(=S)NC(=O)c3ccc(F)cc3Cl)cc2)no1 3.92%, Nn1c(SCC(=O)NC2CCCC2)nnc1-c1ccccc1F 3.8%, CCn1c(N)c(Br)c(=O)[nH]c1=O -4.56%, O=C(NCc1ccccc1Cl)C1CCCO1 (stereo not drawn) 6.52%, O=C(COC(=O)c1ccncc1)Nc1ccc2c(c1)OCO2 1.78%, Cc1cc(C)c2oc(C(=O)Nc3ccc(S(=O)(=O)Nc4nccc(C)n4)cc3)cc(=O)c2c1 -3.63%, CCOc1ccc(/C=N/OCC(=O)NCc2cccs2)cc1 4.81%, CC1CN(C(=O)c2ccc([N+](=O)[O-])s2)CC(C)O1 (stereo not drawn) 5.08%, COc1cc(NC(=O)COC(=O)c2cc(S(=O)(=O)N3CCOCC3)ccc2F)cc(OC)c1 -0.21%, CC(=O)Nc1ccc(S(=O)(=O)NC(C)C(=O)OCC(=O)NC2CCCC2)cc1 (stereo not drawn) -5.65%, O=C(c1ccc(F)cc1)N1CCCC(C(=O)N2CCCCC2)C1 (stereo not drawn) -1.35%, CC(C)C1C2=C(CC(C)(C)CC2=O)ON1c1ccccc1 (stereo not drawn) -5.16%, Cc1ccsc1C(=O)OCC(=O)NCCc1ccccc1 25.5%, C=CCOc1ccc(/C=C/C(=O)OC(C)C(=O)Nc2ccc(NC(C)=O)cc2)cc1 (stereo not drawn) -1.01%, Cc1cc(C)c(C#N)c(Nc2cccc(Br)c2)n1 -4.25%, OC(CN1C2=NCCCN2c2ccccc21)c1ccc(Br)cc1 (stereo not drawn) 9.07%, O=C(Cc1ccc(S(=O)(=O)N2CCOCC2)s1)NCCC(c1ccccc1)c1ccccc1 3.55%, COc1ccc(C(=O)NCC(=O)N/N=C/c2cccnc2)cc1 -1.33%, Cc1cc(C(=O)N/N=C/c2ccc(O)c([N+](=O)[O-])c2)c(C)n1-c1ccc(F)cc1 15.3%, O=S1(=O)C=C(SCCN2CCCC2)c2ccccc21 6.55%, CCCN(CC1CC1)C(=O)COC(=O)c1ccc(C)cc1O 6.82%, COc1ccccc1OCCCC(=O)Nc1ccc2c(c1)OCCO2 -0.62%, COc1ccc(C(C[N+](=O)[O-])n2nc(C)cc2C)cc1 (stereo not drawn) 1.81%, O=C1C2C3C=CC(C3)C2C(=O)N1c1ncc([N+](=O)[O-])s1 (stereo not drawn) 3.52%, CC(C)(C)c1ccccc1NC(=O)CN1C(=O)NC2(CCCC2)C1=O -2.59%, CCc1ccc2nc(Nc3ncc(C(C)=O)c(C)n3)nc(C)c2c1 7.02%, COc1cc(C(=O)NN(CCC#N)C2=NS(=O)(=O)c3ccccc32)cc(OC)c1OC 4.52%, Cn1c(NC(=O)c2ccco2)c(-c2ccccc2Cl)c(=O)c2ccccc21 -1.9%, O=C(NC1CCCC1)C1CC(=O)N(c2ccc(F)cc2)C1 (stereo not drawn) 5.88%, C=CCn1c(=S)[nH]c2nc3c(cc2c1=O)COC(C)(C)C3 6.59%, CCn1ccnc1CNC(=O)CC1C(=O)NCCN1CCCc1ccccc1 (stereo not drawn) -0.69%, O=C(COC(=O)c1c2c(nc3ccccc13)CCCC2)c1ccc(Br)s1 -8.93%, Cc1cccc(CN2CCN(Cc3cnn(-c4ccccc4F)c3)CC2CCO)n1 (stereo not drawn) -6.68%, O=C(Nc1ccc(-c2cscn2)cc1)C1CCCN(Cc2ccc(CO)o2)C1 (stereo not drawn) -10.4%, COc1ccc(CCNC(=O)COC(=O)/C=C/c2cccs2)cc1OC 6.71%, CC(=O)Nc1ccc(NS(=O)(=O)c2cc(C)sc2C)cc1 5.36%, Cc1[nH]c(C)c(S(=O)(=O)N2CCN(c3cccc(C(F)(F)F)c3)CC2)c1C(=O)N1CCCCC1 8.89%, Cc1cc(C)n(CCNCc2c(C(=O)N3C[C@@H](C)O[C@@H](C)C3)nc3ccc(Cl)cn23)n1 0.53%
